Results filed as inconclusive are left out. Entries that show only a call come without a potency. Activity calls are given as the source filed them. Calls follow the shape of the dose curve; as a rule, active = well fitted inhibition curve with a large enough effect; inconclusive = small, poorly fitted or top-dose-only effect; inactive = flat fitted curve, though single readings scatter.

We go through 23 compounds from PubChem BioAssay (NCATS).

In the test the target is Calcium and integrin-binding protein 1 (Homo sapiens) (UniProt Q99828). The test can be described thus: Primary qHTS for Identification of Calcium Integrin Binding Protein 1 (CIB1) Competitor (AID 1508620).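 Also: GST tagged CIB1 binding a fluorescein labelled alphaIIb integrin peptide tracer; top concentration of the series differs between compounds.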 Conditions: CIB1-GST / FITC-alphaIIb peptide fluorescence polarization; series mostly up to 114 µM. In short, it runs like this: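 CIB1-GST (1 uM final) and compound incubated 15 min at room temperature before adding FITC-alphaIIb peptide tracer (100 nM final). Competition for binding read by fluorescence polarization (ex 480, em 540) after another 15 min at room temperature.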
Calcium and integrin-binding protein 1 (Homo sapiens), sequence (Q99828 whole entry, looked up): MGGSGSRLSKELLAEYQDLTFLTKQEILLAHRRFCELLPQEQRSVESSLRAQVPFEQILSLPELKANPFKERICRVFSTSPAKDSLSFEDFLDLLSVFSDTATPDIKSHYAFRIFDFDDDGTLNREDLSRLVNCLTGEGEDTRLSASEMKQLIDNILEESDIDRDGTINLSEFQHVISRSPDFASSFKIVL
In the case of `COc1cc(OC)c(C(CC(=O)N2CC(C)CC(C)C2)c2ccc3c(c2)OCO3)c(OCC(N)=O)c1` (stereo not drawn), the Potency result is “inactive”. With `CC(C)(C)CNc1nc(C#N)nc(Nc2ccccc2)n1`, the Potency result is “inactive”. Next, `COc1ccc(C2c3c(n(CCCc4ccccc4)cnc3=N)Oc3ccc4ccccc4c32)cc1OC` (stereo not drawn): “inactive”. For the compound `COc1cc(Nc2nc(-c3ccncc3)nc3ccccc23)ccc1NS(C)(=O)=O`, the Potency result is “inactive”. Next, `Cc1cc(-c2nnc3n2CCCCCC3)c(C)n1-c1ccccc1`: “inactive”; `Cn1ccc2cc(-c3csc(N4CCC(C(N)=O)CC4)n3)ccc21`: “inactive”; `CCOc1ccc(CCNC(=O)c2cc3sccc3[nH]2)cc1OCC`: “inactive”.

Take `NC(=O)C1CCN(c2ncc(-c3ccc(Cl)cc3)s2)CC1`: the Potency result was “inactive”.

For `Cc1ccc(NS(=O)(=O)c2cc3c(cc2N(C)C)NC(=O)CC3)cc1C`, the Potency result was “inactive”. As to `O=C(Nc1ccc(Cl)c(C(F)(F)F)c1)Nc1nnc(-c2cccnc2)s1`, the Potency result was “inactive”. For the compound `COc1cc(F)c(S(=O)(=O)N2CCCN(S(=O)(=O)c3ccc(N)cc3)CC2)c(F)c1`, the Potency entry is “inactive”. Regarding `Cc1cc2c(s1)c1cnn(Cc3cc(F)c(F)c(F)c3)c(=O)c1n2C`, the Potency result is “inactive”.

`COc1ccc(C2Nc3ccccc3C(=O)N2Cc2cccs2)cc1COc1c(C)cccc1C` (stereo not drawn): the Potency entry was “inactive”. Next, `COc1ccc(C(=O)Oc2ccc(-c3nc4ccccc4[nH]3)cc2)cc1OC`: “inactive”. Take `O=S(=O)(c1ccc2c(c1)OCCO2)N1CCN(S(=O)(=O)c2cc(F)c(F)cc2F)CC1`: the Potency result was “inactive”.

As to `Cc1ccc(C)c(SC2=NS(=O)(=O)c3ccccc32)c1`, the Potency entry was “inactive”.

Turning to `CC(C)Oc1cccc(-c2csc(N3CCC(C(N)=O)CC3)n2)c1`, the Potency entry was “inactive”. Next, `Cc1cc(N[S+](=O)([O-])c2ccc(NC(=O)Cc3ccc4c(c3)OCCO4)cc2)no1`: “inactive”; `c1ccc(-n2cc(-c3nnc4n3CCCCC4)c3ccccc32)cc1`: “inactive”; `O=C1Cc2cc(S(=O)(=O)N3CCN(c4ccc(C(F)(F)F)cc4)CC3)ccc2N1`: “inactive”.

With `OC(c1ccccc1)(c1ccccc1)c1cnc2ccccn12`, the Potency entry is “inactive”.

Regarding `O=[S+]([O-])(c1ccc(N2CCOCC2)nc1)N1CCN([S+](=O)([O-])c2c(F)cccc2F)CC1`, the Potency result was “inactive”. With `Cc1cn([C@H]2C[C@H](N[S+](=O)([O-])Cc3ccc([N+](=O)[O-])cc3)[C@@H](CO)O2)c(=O)[nH]c1=O` the entry was “inactive”.
